Screening results from PubChem BioAssay.
This is a sample that favours compounds with a hit; in the whole collection about 7.2% have one here.
3T3 cytotox: cytotoxic compounds in NIH 3T3 cells | NIH 3T3 viability, CellTiter-Glo ATP luminescence, 48-72 h | Potency, µM (top dose mostly 96.7 µM), for the others: at the highest dose activity change, negative = cytotoxicity, hits mostly inhibitors | 94,000 compounds, 4.3% hits; note: nearly all actives have a fitted effect of over 55% in size
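Mouse fibroblast NIH 3T3 cells, 400 per well, received compound via pintool and were incubated for 48 or 72 hr prior to CellTiter-Glo ATP luminescence measurement.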
SNCA viab count: counter-screen for SNCA expression inhibitors: cell viability. HEK-293-SNCA-luc viability, GF-AFC fluorescence, 24 h. Potency, µM (doses to about 57.1 µM), without a hit: at the top dose activity change, negative = cytotoxicity, hits mostly cytotoxic. 150,000 compounds, 0.12% hits;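 note: 0% = DMSO-treated cells and -100% = medium-only wells without cells; nearly all actives have a fitted effect of over 30% in size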
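HEK-293-SNCA-luc cells (1500/well) plated 24 h, then exposed 24 h to a dilution series; GF-AFC added 30 min at 37C, fluorescence 405/540 nm; normalised to medium-only and DMSO wells, Hill fit.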
NPR1 antag: human Npr1 receptor antagonism | Potency, µM (doses to about 46.3 µM), without a hit: top-dose activity change, negative = inhibition, hits mostly inhibitors | 76,000 compounds, 1.6% hits | P16066 | HEK293 hNpr1 GloSensor cGMP, ANP-stimulated luminescence; calls by dose curve; note: nearly all actives have a fitted effect of over 60% in size
Target sequence (P16066 whole entry, looked up): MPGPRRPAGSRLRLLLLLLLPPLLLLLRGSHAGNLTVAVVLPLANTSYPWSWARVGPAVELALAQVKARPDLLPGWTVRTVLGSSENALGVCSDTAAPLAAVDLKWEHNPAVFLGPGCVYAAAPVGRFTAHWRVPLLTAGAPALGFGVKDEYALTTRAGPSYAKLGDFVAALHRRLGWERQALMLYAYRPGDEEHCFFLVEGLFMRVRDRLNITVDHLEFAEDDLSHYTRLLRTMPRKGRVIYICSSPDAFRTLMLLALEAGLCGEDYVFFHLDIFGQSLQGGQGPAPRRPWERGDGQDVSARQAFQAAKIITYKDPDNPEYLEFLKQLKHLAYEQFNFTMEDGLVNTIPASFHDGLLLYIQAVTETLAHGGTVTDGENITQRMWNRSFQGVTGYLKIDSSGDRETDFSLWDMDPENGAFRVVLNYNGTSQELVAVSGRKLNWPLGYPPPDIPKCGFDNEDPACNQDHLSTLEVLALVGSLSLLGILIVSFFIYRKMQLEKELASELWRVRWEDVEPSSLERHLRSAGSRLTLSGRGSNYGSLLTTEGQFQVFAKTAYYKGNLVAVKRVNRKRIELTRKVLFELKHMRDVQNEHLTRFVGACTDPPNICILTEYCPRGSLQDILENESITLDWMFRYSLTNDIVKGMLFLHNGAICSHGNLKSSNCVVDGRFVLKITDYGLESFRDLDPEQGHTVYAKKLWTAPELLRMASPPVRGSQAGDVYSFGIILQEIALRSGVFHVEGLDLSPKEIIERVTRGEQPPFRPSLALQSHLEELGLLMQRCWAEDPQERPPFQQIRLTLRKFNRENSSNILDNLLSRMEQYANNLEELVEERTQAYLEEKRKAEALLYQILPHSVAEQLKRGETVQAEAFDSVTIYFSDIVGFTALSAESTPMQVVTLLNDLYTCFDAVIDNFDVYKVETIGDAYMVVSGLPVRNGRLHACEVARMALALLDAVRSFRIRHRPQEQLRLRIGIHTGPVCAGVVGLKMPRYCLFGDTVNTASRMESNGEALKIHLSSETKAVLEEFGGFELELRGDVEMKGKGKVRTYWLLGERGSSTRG
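Compound pre-incubated 30 min at room temperature on GloSensor-loaded HEK293 cells stably carrying hNpr1 and the pGS-40F cGMP biosensor. Stimulation uses hNppA at 0.1 nM final; luminescence is taken at baseline and 20 min post-agonist.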
SNCA expr inhib: SNCA gene expression inhibition; AID 1671194; HEK-293 SNCA-luciferase knock-in, luminescence, 24 h; 140,000 compounds, 0.17% hits; Potency, µM (series often up to 57.2 µM), inactives show at the highest dose activity change, negative = inhibition, usual class: inhibitors;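 note: plate controls were DMSO cells for no effect and cell-free wells for full effect; nearly all actives have a fitted effect of over 45% in size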
HEK cytotox: kills HEK 293 cells. HEK 293 viability, ATP luminescence (CellTiter-Glo), 48-72 h. Potency, µM (titrated, usually from 115 µM), without a hit: top-dose activity change, negative = cytotoxicity, most hits filed as inhibitors. 94,000 compounds, 6.6% hits. AID 1345083; note: nearly all actives have a fitted effect of over 60% in size
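Read-out: CellTiter-Glo ATP luminescence. Cells: HEK 293, 250 cells/well. Exposure: 48 or 72 hr, 37 degree Celsius.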
FLuc inh: blocks purified firefly luciferase enzyme activity | 76,000 compounds, 2.5% hits | AID 1347043 | purified P. pyralis luciferase, luminescence, biochemical | Potency, µM (highest dose often 115 µM), hits mostly inhibitors | P08659; note: nearly all actives have a fitted effect of over 65% in size
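Cell-free enzyme assay, 10nM P. pyralis luciferase, luciferin and ATP each at 10uM. Inhibition profiled over a 6-point titration, read as luminescence.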
Numbers without * were called inactive; i = inactive; ? = inconclusive; / = no result shown; ! = not confirmed by another sample; [ ] = another dose, or the depositor's remark. Unless noted, calls come from the whole dose curve; as a rule, active = well fitted curve in the direction sought with a large enough effect; inconclusive = small, poorly fitted or top-dose-only effect, or another doubt; inactive = no such curve, though single readings can be large; an effect the other way counts as inactive or inconclusive. Unless noted, % is set by controls: 0 for no effect and ±100 for the full control effect; potency is the fitted concentration of half-maximal effect.

SMILES	3T3 cytotox	SNCA viab count	NPR1 antag	SNCA expr inhib	HEK cytotox	FLuc inh
O=C(NCC1CCCN(S(=O)(=O)c2ccc3c(c2)OCCO3)C1)c1cccs1 (stereo unspecified)	?	-15.3%	?	1.1%	?	i
O=C1CCCCN1CCNc1ccc(-c2nc(-c3ccccc3F)no2)cn1	?	?	-28.9%	-11.8%	?	14.1µM*
COc1cccc(CC(=O)N2CC(Oc3ccc(-c4nc(-c5ccccc5)no4)cc3)C2)c1	?	-20.4%	3.55µM*	-1.7%	12.6µM*	8.91µM*
Cc1cccc(C)c1-c1nc(C(=O)NCCc2ccc(Cl)cc2)n2ccccc12	-27.3%	12.5%	-4.6%	?	50.1µM*	i
Cc1ccc(Nc2ccnc(N3CCC(NC(=O)Cc4ccccn4)CC3)n2)cc1	?	6.5%	/	16.1%	?	/
C=CC(=O)Nc1ccc(CN2C(=O)N(c3cc(OC)cc(OC)c3)Cc3cnc(Nc4ccc(N5CCN(C)CC5)cc4)nc32)cc1	/	18.9µM*	/	/	/	/
O=C(Cc1cccs1)Nc1ccc2c(c1)CN(Cc1ccccc1F)C(=O)CO2	?	-9.4%	-18.4%	?	?	i
COc1ccc(C(=O)N2CCC(C(=O)N3CCC(c4nc5ncccc5[nH]4)CC3)C2)cc1 (stereo unspecified)	3.0%	-1.7%	/	-7.2%	-0.9%	/
COc1cccc(-c2cccc(CN3CCCC3C(=O)NCc3ccc(F)cc3F)c2)c1 (stereo unspecified)	?	-18.8%	/	-11.2%	?	/
CCN1c2cc(C(=O)Nc3ccccc3C(=O)OC)ccc2C(=O)N2CCCCCC21 (stereo unspecified)	20µM*	3.9%[12.5 µM]	-2.2%	-15.2%	?	i
Cc1nc([C@@H]2CN(C(=O)c3nccc4ccccc34)C[C@H]2C(N)=O)n[nH]1	-18.8%	2.6%	3.0%	6.4%	?	i
COc1cccc(-c2cccc(CN3CCCC3C(=O)N3CCCC(C)C3)c2)c1 (stereo unspecified)	?	/	/	/	50.1µM*	/
CCn1nccc1C(=O)NC1CCN(c2cc(-c3ccccc3)[nH]n2)CC1	-14.2%	7.0%	-14.8%	24.6%	?	i
CN(C(=O)c1cc2ccccc2oc1=O)C1CCCN(CCCc2ccccc2)C1 (stereo unspecified)	39.8µM*	-7.8%	0.0%	-12.8%	?	i
CC(=O)N1CCN(C(=O)C[C@@H]2CCNC[C@@H]2Cc2cc(-c3ccccc3)on2)CC1	0.1%[138 µM]	3.2%[87.6 µM]	-20.1%[70.6 µM]	9.1%[87.6 µM]	-6.0%[172 µM]	i
Cc1ccc(-c2cn3c(n2)N(C(=O)c2cnn4cccnc24)CCC3)cc1	i	3.6%	-2.0%	31.1%	79.4µM*	i
COc1ccc(-c2ccc3c(n2)CN(CCOc2ccccc2)C(=O)CO3)cc1	?	4.2%[87.6 µM]	?	-3.2%[87.6 µM]	?	i
COc1ccc(CNC(=O)C[C@@H]2CCNC[C@@H]2Cc2cc(-c3ccc(C(C)(C)C)cc3)on2)cc1	25.1µM*	?	2.1%	?	?	i
COc1ccc(CN(Cc2ccc(OC)cc2)[C@@H]2CO[C@H](CNC(=O)CC(C)(C)C)[C@H]2O)cc1	?	-0.3%	1.4%	-13.4%	70.8µM*	i
Cc1cccc(-c2nc3c4ccccc4nc(NCCc4ccccc4)n3n2)c1	/	5.8%	/	130.0%	/	/
Cn1nc(-c2cccc(F)c2)c(N2CCCCC2)c1NC(=O)c1ccccc1F	39.8µM*	-13.3%	/	-3.6%	39.8µM*	/
CCn1ncc(N2CCCC(CC(=O)NCCc3cccs3)C2)cc1=O (stereo unspecified)	-27.1%	3.8%	0.0%	13.8%	-0.9%	i
O=C(NCc1ccccc1)c1ccc2nnc(C3CCCC3)n2c1	79.4µM*	10.3%[87.6 µM]	/	14.5%[87.6 µM]	-36.1%[172 µM]	/
O=C(c1cc2n(n1)CC(c1ccc(Br)cc1)OC2)N1CCOCC1 (stereo unspecified)	39.8µM*	-2.6%	-11.0%	?	28.2µM*	i
Cc1ccc(-c2cc3c(=O)n(CCNC(=O)c4cc(C5CC5)[nH]n4)ccn3n2)c(C)c1	-25.6%	-10.9%	?	37.6%	?	1.26µM*
SMILES	3T3 cytotox	SNCA viab count	NPR1 antag	SNCA expr inhib	HEK cytotox	FLuc inh
Cc1ccsc1C(=O)Nc1ccc(-c2nnc3n2CCCC3)cc1	?	4.2%	1.5%	21.0%	-26.9%	35.5µM*
CCCN(C)c1nccnc1OC1CCN(C(=O)CC)C1 (stereo unspecified)	-19.2%	8.6%	3.7%	2.5%	-5.1%	i
O=C(NCc1ccccc1)C1COC2(CCN(C(=O)c3cccs3)CC2)N1C(=O)c1ccccc1 (stereo unspecified)	-13.4%	1.3%	-2.7%	20.2%	?	i
Cc1cc(N2CCN(Cc3nc(-c4cccc(Cl)c4)no3)CC2)cc(C)n1	22.4µM*	-2.5%	-12.4%	-27.0%	39.8µM*	i
Cc1ccc(C)c(N2CCN(C(=O)c3cc4n(n3)CC(c3ccc(Cl)cc3)OC4)CC2)c1 (stereo unspecified)	?	-1.2%	-19.7%	?	44.7µM*	i
CC(C)CCNC(=O)N1CCC2(CC1)CC(N(Cc1ccc(F)cc1)C1CC1)CCO2 (stereo unspecified)	?	-5.3%	1.1%	-25.0%	?	i
Cc1ccc(C(=O)NCCn2ccn3nc(-c4cc(C)ccc4C)cc3c2=O)cc1	-16.5%	-4.2%	-7.1%	4.4%	?	i
O=C(NC1CCN(c2ccnc3ccnn23)C1)c1ccc(Cl)cc1 (stereo unspecified)	?	-17.1%	/	-1.9%	10µM*	/
Cc1nc(-c2cccc(Cl)c2)n(CC(=O)Nc2ccccc2)c(=O)c1CCO	?	-24.5%	-11.3%	-17.2%	44.7µM*	i
C[C@@]1(C(=O)Nc2ccc(F)nc2)CCCN1c1nc(Nc2cc(C3CC3)[nH]n2)c2cccn2n1	/	1.89µM*!	/	-12.8%	/	/
CCN(CCN(C)C)C(=O)c1cn(CC2COc3ccccc3O2)nn1 (stereo unspecified)	-3.8%	7.0%	0.5%	-17.2%	-26.6%	i
COC(=O)[C@@H]1Cc2ncn(Cc3ccc(OC)cc3)c2CN1Cc1ccc(F)cc1	?	-28.0%[87.6 µM]	?	-32.0%[87.6 µM]	63.1µM*	i
C=CCC(=O)N1CCCC1C(=O)Nc1ccc(-c2cccc(OC)c2)cc1 (stereo unspecified)	-5.7%	-2.3%	-2.1%	38.3%	?	25.1µM*
